Results reported in ChEMBL document CHEMBL1961873, “Compounds: GSK PKIS; Assays: Nanosyn kinase panel” (2012).

What was measured:
[1] = target: 5'-AMP-activated protein kinase catalytic subunit alpha-2 (Homo sapiens) (UniProt P54646); settings: at 1 µM
[2] = target: T1, NUAK family SNF1-like kinase 1 (Homo sapiens) (UniProt O60285); settings: at 0.1 µM
T1 sequence (whole entry): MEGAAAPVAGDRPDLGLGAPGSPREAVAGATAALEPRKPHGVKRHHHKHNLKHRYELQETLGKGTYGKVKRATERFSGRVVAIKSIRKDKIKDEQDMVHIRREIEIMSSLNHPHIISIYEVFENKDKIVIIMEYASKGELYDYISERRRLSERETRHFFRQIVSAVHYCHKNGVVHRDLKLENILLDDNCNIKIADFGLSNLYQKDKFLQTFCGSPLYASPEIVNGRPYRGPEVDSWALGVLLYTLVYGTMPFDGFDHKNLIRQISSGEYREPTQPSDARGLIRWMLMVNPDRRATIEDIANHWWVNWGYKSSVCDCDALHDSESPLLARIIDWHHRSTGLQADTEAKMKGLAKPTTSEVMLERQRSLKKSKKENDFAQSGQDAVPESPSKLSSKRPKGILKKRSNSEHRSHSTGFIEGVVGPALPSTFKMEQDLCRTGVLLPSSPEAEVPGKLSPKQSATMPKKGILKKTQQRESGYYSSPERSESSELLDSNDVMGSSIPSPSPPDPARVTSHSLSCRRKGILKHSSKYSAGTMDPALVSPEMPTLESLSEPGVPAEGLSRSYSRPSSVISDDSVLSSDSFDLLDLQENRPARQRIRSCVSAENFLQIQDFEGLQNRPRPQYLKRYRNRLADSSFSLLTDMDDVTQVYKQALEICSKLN

[3] = target: T1, NUAK family SNF1-like kinase 1 (Homo sapiens); settings: at 1 µM
[4] = target: T2, Serine/threonine-protein kinase BRSK1 (Homo sapiens) (UniProt Q8TDC3); settings: at 0.1 µM
T2 sequence (whole entry): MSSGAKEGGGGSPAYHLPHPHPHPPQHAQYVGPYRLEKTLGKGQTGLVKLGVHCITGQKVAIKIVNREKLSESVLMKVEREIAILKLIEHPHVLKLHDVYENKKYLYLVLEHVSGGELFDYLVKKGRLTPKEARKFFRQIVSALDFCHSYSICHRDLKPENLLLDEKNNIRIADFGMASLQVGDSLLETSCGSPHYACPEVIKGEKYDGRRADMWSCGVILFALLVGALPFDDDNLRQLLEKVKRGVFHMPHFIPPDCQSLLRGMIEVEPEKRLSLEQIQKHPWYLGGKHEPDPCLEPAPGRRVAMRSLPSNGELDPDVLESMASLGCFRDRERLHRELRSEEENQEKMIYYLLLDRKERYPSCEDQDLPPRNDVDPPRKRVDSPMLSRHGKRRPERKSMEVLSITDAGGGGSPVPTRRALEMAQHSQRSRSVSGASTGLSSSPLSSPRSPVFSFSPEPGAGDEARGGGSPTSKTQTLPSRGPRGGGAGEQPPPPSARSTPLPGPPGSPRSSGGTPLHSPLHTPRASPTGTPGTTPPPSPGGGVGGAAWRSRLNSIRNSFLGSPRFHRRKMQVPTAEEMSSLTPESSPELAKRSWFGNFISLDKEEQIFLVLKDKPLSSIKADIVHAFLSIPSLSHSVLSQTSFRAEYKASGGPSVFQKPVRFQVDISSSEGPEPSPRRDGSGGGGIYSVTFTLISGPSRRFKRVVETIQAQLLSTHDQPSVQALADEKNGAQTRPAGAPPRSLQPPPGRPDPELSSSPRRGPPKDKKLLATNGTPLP

[5] = target: T2, Serine/threonine-protein kinase BRSK1 (Homo sapiens); settings: at 1 µM
[6] = target: T3, Serine/threonine-protein kinase BRSK2 (Homo sapiens) (UniProt Q8IWQ3); settings: at 0.1 µM
T3 sequence (whole entry): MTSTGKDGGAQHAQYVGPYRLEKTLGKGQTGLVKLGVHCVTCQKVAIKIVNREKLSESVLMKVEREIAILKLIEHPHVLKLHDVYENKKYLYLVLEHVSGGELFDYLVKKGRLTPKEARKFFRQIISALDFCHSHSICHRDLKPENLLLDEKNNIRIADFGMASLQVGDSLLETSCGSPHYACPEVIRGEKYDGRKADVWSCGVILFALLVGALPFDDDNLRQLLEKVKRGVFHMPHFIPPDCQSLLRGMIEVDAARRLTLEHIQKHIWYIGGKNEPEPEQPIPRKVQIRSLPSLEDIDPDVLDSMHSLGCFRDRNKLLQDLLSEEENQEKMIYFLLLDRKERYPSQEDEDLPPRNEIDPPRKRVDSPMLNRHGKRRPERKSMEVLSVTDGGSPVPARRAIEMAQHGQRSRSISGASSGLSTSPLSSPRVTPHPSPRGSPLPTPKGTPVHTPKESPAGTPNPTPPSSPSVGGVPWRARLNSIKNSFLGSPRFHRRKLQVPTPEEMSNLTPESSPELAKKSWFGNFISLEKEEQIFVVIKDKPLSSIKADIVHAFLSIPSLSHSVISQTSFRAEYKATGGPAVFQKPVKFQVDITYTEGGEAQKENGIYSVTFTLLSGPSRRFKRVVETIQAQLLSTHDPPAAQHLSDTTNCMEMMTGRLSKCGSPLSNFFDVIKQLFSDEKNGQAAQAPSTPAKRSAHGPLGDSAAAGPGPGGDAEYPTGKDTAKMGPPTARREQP

[7] = target: T3, Serine/threonine-protein kinase BRSK2 (Homo sapiens); settings: at 1 µM
[8] = target: Calcium/calmodulin-dependent protein kinase type 1D (Homo sapiens) (UniProt Q8IU85); settings: at 0.1 µM
[9] = target: Calcium/calmodulin-dependent protein kinase type 1D (Homo sapiens) (UniProt Q8IU85); settings: at 1 µM
[10] = target: Calcium/calmodulin-dependent protein kinase type II subunit alpha (Homo sapiens) (UniProt Q9UQM7); settings: at 0.1 µM
[11] = target: Calcium/calmodulin-dependent protein kinase type II subunit alpha (Homo sapiens) (UniProt Q9UQM7); settings: at 1 µM
[12] = target: Calcium/calmodulin-dependent protein kinase type II subunit delta (Homo sapiens) (UniProt Q13557); settings: at 0.1 µM
[13] = target: Calcium/calmodulin-dependent protein kinase type II subunit delta (Homo sapiens) (UniProt Q13557); settings: at 1 µM
[14] = target: T4, Calcium/calmodulin-dependent protein kinase type IV (Homo sapiens) (UniProt Q16566); settings: at 0.1 µM
T4 sequence (whole entry): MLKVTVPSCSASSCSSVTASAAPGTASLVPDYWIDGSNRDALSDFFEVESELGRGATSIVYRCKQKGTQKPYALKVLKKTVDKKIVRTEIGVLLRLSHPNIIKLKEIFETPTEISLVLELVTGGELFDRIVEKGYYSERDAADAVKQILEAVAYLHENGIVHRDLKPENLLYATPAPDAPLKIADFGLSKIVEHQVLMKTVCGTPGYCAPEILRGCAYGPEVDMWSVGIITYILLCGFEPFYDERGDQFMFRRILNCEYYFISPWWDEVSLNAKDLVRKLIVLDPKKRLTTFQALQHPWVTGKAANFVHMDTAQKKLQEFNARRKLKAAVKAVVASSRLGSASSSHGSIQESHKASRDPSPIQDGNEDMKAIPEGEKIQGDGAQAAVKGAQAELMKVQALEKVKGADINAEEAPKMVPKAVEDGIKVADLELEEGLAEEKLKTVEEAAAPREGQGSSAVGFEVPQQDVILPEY

[15] = target: T4, Calcium/calmodulin-dependent protein kinase type IV (Homo sapiens); settings: at 1 µM
[16] = target: T5, Serine/threonine-protein kinase Chk1 (Homo sapiens) (UniProt O14757); settings: at 0.1 µM
T5 sequence (whole entry): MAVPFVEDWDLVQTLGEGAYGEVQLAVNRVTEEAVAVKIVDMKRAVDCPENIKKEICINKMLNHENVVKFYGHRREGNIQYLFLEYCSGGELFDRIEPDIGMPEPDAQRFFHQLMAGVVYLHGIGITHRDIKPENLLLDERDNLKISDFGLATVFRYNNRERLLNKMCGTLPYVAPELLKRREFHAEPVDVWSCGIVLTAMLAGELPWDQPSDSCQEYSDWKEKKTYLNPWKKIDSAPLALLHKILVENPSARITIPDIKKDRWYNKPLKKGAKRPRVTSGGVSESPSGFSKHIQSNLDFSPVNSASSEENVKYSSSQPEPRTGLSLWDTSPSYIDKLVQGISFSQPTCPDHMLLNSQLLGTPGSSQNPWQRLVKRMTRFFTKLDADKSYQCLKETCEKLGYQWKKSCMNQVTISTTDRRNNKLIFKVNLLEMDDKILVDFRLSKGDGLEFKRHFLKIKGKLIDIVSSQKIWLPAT

[17] = target: T5, Serine/threonine-protein kinase Chk1 (Homo sapiens); settings: at 1 µM
[18] = target: Serine/threonine-protein kinase Chk2 (Homo sapiens) (UniProt O96017); settings: at 0.1 µM
[19] = target: Serine/threonine-protein kinase Chk2 (Homo sapiens) (UniProt O96017); settings: at 1 µM
[20] = target: Death-associated protein kinase 1 (Homo sapiens) (UniProt P53355); settings: at 0.1 µM;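 also: reported figure is the mean inhibition of DAPK1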
Death-associated protein kinase 1 (Homo sapiens), sequence (P53355 whole entry, looked up): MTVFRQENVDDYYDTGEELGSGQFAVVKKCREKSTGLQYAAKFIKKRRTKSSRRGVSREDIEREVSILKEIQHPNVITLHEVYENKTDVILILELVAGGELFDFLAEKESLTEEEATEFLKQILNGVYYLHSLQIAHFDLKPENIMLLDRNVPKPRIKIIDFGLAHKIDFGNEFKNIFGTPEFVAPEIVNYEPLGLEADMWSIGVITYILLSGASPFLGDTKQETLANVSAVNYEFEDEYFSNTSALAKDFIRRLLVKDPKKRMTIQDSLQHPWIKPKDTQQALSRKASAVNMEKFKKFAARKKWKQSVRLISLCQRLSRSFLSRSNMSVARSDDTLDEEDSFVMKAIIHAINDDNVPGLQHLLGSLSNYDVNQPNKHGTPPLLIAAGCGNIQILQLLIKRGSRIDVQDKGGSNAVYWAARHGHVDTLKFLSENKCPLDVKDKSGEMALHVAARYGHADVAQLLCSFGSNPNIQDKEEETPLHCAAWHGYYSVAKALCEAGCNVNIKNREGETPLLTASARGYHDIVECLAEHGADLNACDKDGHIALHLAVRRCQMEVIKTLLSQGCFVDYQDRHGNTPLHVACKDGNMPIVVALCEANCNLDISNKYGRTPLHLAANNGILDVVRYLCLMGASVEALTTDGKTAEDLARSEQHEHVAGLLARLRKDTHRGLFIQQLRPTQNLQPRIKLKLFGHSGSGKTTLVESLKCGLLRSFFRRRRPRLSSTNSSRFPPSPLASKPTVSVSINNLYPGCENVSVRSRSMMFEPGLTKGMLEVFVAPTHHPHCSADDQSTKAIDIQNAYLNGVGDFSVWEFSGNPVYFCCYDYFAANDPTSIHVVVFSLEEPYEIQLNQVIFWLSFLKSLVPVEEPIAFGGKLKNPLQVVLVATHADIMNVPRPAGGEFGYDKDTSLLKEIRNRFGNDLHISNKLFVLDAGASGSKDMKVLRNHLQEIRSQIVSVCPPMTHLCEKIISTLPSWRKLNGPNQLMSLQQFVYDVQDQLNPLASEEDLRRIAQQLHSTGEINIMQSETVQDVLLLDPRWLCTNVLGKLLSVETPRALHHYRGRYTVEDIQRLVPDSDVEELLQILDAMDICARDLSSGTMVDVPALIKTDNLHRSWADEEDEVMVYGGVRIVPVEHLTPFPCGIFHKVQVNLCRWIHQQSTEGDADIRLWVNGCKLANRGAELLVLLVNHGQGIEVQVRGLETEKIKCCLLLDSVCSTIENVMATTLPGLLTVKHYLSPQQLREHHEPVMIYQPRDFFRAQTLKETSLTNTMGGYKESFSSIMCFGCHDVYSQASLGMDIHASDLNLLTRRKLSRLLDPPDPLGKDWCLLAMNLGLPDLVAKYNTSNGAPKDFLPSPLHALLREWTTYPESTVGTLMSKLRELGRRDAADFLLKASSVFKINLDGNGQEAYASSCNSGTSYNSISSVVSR

Serine/threonine-protein kinase Chk2 (Homo sapiens), sequence (O96017 whole entry): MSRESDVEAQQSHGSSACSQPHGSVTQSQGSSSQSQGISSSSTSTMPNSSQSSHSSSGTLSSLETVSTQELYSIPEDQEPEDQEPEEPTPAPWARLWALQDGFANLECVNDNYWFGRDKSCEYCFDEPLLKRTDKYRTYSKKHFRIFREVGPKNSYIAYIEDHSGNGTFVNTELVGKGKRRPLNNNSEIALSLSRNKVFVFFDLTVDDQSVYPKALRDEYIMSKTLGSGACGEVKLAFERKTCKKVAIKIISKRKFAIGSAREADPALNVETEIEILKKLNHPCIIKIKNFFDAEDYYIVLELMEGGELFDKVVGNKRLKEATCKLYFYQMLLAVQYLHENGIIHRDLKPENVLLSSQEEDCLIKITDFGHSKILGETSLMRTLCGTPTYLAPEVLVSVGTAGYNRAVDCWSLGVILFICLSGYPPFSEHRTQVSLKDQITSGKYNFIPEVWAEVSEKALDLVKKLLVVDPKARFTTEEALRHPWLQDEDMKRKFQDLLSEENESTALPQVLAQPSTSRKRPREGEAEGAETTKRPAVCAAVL
Calcium/calmodulin-dependent protein kinase type 1D (Homo sapiens), sequence (Q8IU85 whole entry, looked up): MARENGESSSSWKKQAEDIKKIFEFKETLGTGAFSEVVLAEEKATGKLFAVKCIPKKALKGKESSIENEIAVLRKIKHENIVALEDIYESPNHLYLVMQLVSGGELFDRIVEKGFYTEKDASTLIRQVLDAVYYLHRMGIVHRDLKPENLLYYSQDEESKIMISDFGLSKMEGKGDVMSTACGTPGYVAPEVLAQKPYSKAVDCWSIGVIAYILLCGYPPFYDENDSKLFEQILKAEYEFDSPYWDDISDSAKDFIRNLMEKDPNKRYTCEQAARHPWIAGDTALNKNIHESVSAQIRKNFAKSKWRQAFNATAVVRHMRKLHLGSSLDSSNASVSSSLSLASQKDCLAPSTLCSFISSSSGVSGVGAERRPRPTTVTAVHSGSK
5'-AMP-activated protein kinase catalytic subunit alpha-2 (Homo sapiens), sequence (P54646 whole entry, looked up): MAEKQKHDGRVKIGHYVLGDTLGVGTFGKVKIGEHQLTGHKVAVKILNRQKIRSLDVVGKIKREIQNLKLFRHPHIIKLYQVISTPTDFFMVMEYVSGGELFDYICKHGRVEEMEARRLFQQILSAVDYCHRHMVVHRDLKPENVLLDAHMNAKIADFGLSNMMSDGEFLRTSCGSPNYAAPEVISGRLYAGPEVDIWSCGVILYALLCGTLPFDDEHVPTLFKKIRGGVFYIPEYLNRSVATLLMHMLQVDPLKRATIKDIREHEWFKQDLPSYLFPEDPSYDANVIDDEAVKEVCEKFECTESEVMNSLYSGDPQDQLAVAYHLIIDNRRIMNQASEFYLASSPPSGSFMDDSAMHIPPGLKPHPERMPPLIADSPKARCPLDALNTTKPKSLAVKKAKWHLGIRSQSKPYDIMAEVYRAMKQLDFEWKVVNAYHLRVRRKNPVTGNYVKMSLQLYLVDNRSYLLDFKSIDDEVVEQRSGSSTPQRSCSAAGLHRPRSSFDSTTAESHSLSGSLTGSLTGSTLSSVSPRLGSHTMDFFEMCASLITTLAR
Calcium/calmodulin-dependent protein kinase type II subunit delta (Homo sapiens), sequence (Q13557 whole entry): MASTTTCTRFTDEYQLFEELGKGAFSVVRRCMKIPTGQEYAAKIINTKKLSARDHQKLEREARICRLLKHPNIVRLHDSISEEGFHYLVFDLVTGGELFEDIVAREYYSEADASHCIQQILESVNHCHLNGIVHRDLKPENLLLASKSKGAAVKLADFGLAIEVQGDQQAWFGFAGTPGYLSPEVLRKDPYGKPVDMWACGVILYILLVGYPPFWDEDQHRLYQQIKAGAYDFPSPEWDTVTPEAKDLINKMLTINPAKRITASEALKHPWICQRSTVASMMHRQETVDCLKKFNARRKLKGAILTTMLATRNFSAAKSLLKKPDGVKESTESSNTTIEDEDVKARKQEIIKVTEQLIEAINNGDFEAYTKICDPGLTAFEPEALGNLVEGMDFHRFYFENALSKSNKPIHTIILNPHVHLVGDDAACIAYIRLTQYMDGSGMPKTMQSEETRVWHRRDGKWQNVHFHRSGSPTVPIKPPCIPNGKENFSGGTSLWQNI
Calcium/calmodulin-dependent protein kinase type II subunit alpha (Homo sapiens), sequence (Q9UQM7 whole entry): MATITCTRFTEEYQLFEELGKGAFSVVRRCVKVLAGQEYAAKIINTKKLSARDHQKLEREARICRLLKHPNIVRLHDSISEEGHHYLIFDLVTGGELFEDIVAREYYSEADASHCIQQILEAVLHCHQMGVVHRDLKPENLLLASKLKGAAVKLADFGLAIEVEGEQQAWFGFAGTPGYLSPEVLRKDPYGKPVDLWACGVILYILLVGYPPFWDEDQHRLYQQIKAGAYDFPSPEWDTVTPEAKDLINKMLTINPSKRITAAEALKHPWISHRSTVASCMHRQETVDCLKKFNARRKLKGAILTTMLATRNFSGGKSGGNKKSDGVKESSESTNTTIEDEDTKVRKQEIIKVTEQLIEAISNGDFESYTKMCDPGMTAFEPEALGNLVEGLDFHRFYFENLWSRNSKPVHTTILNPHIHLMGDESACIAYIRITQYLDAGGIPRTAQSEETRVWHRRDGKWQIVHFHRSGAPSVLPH

Row | SMILES | inhibition [1] [%] | inhibition [2] [%] | inhibition [3] [%] | inhibition [4] [%] | inhibition [5] [%] | inhibition [6] [%] | inhibition [7] [%] | inhibition [8] [%] | inhibition [9] [%] | inhibition [10] [%] | inhibition [11] [%] | inhibition [12] [%] | inhibition [13] [%] | inhibition [14] [%] | inhibition [15] [%] | inhibition [16] [%] | inhibition [17] [%] | inhibition [18] [%] | inhibition [19] [%] | inhibition [20] [%]
1 | O=C(Nc1n[nH]c2cc(-c3ccc(F)cc3)ccc12)C1CC1 | 6.01 | 0.71 | 2.52 | 4.68 | 26.2 | 6.41 | 33.5 | 0.43 | 1.06 | 0.76 | 5.83 | 2.59 | 3.77 | -0.12 | 1.07 | 8.27 | 10.8 | 6.26 | 6.67 | 9.31
2 | FC(F)(F)c1cccc(-c2nn3ncccc3c2-c2ccnc(Nc3ccc4c(c3)OCCO4)n2)c1 | 4.13 | 1.51 | 5.87 | 3.69 | 2.81 | 2.37 | 2.54 | -0.54 | 1.75 | 1.98 | 2.43 | 1.59 | 3.33 | 0.49 | 0.92 | 1.89 | 2.98 | 1.74 | 3.43 | 2.28
3 | c1cc(-c2cnn3nc(N4CCOCC4)ccc23)nc(NC2CC2)n1 | 7.62 | 5.42 | 25.6 | 2.4 | 6.62 | 3.67 | 7.84 | 1.69 | 2.68 | 4.7 | 6.53 | 3.77 | 9.6 | 1.3 | 2.07 | 3.63 | 1.64 | 3.07 | 7.4 | 3.51
4 | CCOc1ccc2c(-c3ccnc(Nc4cccc(C(F)(F)F)c4)n3)cnn2n1 | 2.74 | 2.71 | 7.44 | 1.14 | 4.56 | 3.01 | 2.66 | 1 | 1.1 | 0.19 | -2.29 | 2.41 | 0.44 | 1.94 | -1 | 3.49 | 3.51 | 1.55 | 1.92 | 3.1
5 | COc1ccc(CNC(=O)c2ccc(-c3cc(-c4nnc(C)o4)ccc3C)cc2)cc1 | 2.36 | 2.93 | 5.45 | 0.61 | 8.76 | 3.42 | 13 | 1.11 | -0.23 | 1.23 | 0.47 | 0.75 | -0.53 | -1.83 | -4.17 | 6.78 | 8.82 | 6.34 | 7.55 | 9.67
6 | O=C(O[C@H]1CN[C@H](C#Cc2cc3ncnc(Nc4ccc(Cc5ccccc5)cc4)c3s2)C1)N1CCOCC1 | 1.84 | -3.65 | -2.64 | 0.3 | 2.86 | 1.6 | 2.92 | -0.64 | -0.69 | 0.64 | -1.9 | 1.04 | -0.85 | -0.04 | -2.21 | 1.79 | 0.1 | 0.28 | 0.95 | 4.84
7 | c1ccc(COc2ccc(Nc3ncnc4ccc(-c5ccco5)cc34)cc2)cc1 | 3.28 | -0.16 | -1.67 | -0.97 | 1.48 | 0.91 | 1.54 | 0.28 | 11.7 | 2.01 | 0.02 | 0.67 | 0.25 | 1.19 | 0.04 | 0.21 | -0.59 | 1.08 | 4.69 | 2.45
